Compound activity: PubChem BioAssay, National Center for Advancing Translational Sciences (NCATS)
In the library only some 10% were active in any assay of this set; here they are far more common.
HEK293 tox: kills HEK 293 cells | Potency, µM (titrated, usually from 115 µM), actives largely listed as inhibitors | actives 6.6% (n = 94,000) | HEK 293 viability, ATP luminescence (CellTiter-Glo), 48-72 h; further: nearly all actives have a fitted effect of over 60% in size
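CellTiter-Glo luminescence (cellular ATP) was read after 48 or 72 hr of compound exposure at 37 degree Celsius. Cells were HEK 293 plated at 250 cells/well.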
Luciferase inh: Photinus pyralis luciferase inhibition; P08659; purified P. pyralis luciferase, luminescence, biochemical; Potency, µM (top dose mostly 115 µM), hits mostly inhibitors; actives 2.5% (n = 76,000); AID 1347043; further: nearly all actives have a fitted effect of over 65% in size
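Biochemical qHTS: compound (6-point titration) added to 10uM D-luciferin plus 10uM ATP in Tris acetate pH 7.5 buffer with Mg, Tween-20 and BSA, then purified enzyme at 10nM; light output imaged.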
NPR1 antag: human Npr1 receptor antagonism. AID 1347048. HEK293 hNpr1 GloSensor cGMP, ANP-stimulated luminescence. Potency, µM (highest dose often 46.3 µM), usual class: inhibitors. actives 1.6% (n = 76,000); calls by dose curve; further: nearly all actives have a fitted effect of over 60% in size
Target sequence (P16066 whole entry, looked up): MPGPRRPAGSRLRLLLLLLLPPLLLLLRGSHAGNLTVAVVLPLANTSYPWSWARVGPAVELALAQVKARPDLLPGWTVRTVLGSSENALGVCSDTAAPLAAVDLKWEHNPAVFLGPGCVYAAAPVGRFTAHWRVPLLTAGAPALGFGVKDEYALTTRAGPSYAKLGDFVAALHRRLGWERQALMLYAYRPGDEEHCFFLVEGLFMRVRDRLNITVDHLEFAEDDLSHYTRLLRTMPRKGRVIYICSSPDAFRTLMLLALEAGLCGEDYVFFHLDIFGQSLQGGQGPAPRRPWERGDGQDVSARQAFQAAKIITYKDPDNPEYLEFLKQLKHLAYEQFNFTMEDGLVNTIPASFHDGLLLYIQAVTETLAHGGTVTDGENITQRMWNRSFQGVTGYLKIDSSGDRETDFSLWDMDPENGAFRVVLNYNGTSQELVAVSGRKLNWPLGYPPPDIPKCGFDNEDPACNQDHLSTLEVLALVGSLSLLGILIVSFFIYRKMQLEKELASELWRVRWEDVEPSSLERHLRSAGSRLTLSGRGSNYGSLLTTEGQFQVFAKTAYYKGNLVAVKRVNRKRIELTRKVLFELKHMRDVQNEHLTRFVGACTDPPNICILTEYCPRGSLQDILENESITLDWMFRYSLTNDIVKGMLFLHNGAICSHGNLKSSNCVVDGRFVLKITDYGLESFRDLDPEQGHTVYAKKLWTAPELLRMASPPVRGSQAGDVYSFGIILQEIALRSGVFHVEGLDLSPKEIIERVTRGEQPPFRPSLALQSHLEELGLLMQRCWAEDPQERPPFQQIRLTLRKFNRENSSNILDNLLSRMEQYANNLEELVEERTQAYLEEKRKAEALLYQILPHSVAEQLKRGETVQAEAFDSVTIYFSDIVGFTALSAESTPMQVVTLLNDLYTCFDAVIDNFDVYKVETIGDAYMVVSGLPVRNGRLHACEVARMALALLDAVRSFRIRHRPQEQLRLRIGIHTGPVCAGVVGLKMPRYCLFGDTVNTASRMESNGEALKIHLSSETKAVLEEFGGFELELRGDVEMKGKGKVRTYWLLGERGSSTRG
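Compound pre-incubated 30 min at room temperature on GloSensor-loaded HEK293 cells stably carrying hNpr1 and the pGS-40F cGMP biosensor. Stimulation uses hNppA at 0.1 nM final; luminescence is taken at baseline and 20 min post-agonist.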
NIH3T3 tox: NIH 3T3 cell cytotoxicity; actives 4.3% (n = 94,000); NIH 3T3 viability, CellTiter-Glo ATP luminescence, 48-72 h; Potency, µM (highest dose often 96.7 µM), actives largely listed as inhibitors; AID 1345082; further: nearly all actives have a fitted effect of over 55% in size
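Viability of NIH 3T3 cells after 48 or 72 hr compound treatment at 37 °C was assessed by CellTiter-Glo, with luminescence imaged following a 10 min room-temperature step.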
GPT2 inh: inhibitors of human GPT2 alanine aminotransferase | Q8TD30 | AID 1671188 | Recombinant GPT2, coupled pyruvate oxidase/HRP Amplex Red fluorescence | Potency, µM (top dose mostly 57.7 µM), usual class: inhibitors | actives 0.25% (n = 100,000); further: nearly all actives have a fitted effect of over 60% in size
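Fluorescence of coupled pyruvate oxidase/HRP/Amplex Red system (50uM Amplex, 30 min, dark) reports pyruvate formed by GPT2. Enzyme reaction: 10ng/uL GPT2, 2mM L-alanine, 250uM a-KG, 30 min room temperature, pH 7.5; 50uM AOA control.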
Of the large screens only hits and unclear results are named; the others gave an inactive call. Unless noted, the call rests on the fitted dose curve; in most records, active means well fitted curve in the direction sought with a large enough effect; inconclusive means small, poorly fitted or top-dose-only effect, or another doubt; inactive means no such curve, though single readings can be large; an effect the other way counts as inactive or inconclusive.

O=C(NCCCc1ccccc1)C1CCCN1C(=O)c1cccc(-c2ccccn2)c1 (centres undefined)	none (no result: Luciferase inh, NPR1 antag)
Cc1cccc(OCC(=O)NCCn2cccc2-c2nc(-c3ccc4c(c3)OCO4)no2)c1	HEK293 tox inconclusive, Luciferase inh 14µM, NIH3T3 tox inconclusive
COc1ccc(C(=O)NC2CCN(c3ccc4nnc(-c5ccccc5)n4n3)CC2)cc1	HEK293 tox 79µM, NIH3T3 tox inconclusive (no result: Luciferase inh, NPR1 antag, GPT2 inh)
COc1ccc(CN2Cc3[nH]cnc3C[C@H]2C(=O)N(C)Cc2ccccc2)c2ccccc12	HEK293 tox 39.8µM, NIH3T3 tox inconclusive, GPT2 inh inconclusive
CC(C)NC(=O)c1cc(C(C)(C)C)c2cccn2n1	none (no result: Luciferase inh, NPR1 antag)
O=C(c1ccnc(-c2ccncc2)c1)N1CCCC1	none
CN1c2cc(C(=O)N3CCN(c4ccccc4Cl)CC3)ccc2C(=O)N2CCCCC21 (centres undefined)	HEK293 tox 40µM, NIH3T3 tox inconclusive
O=C(C1COc2ccccc2C1)N1CCC(n2c(=O)[nH]c3ccccc32)CC1 (centres undefined)	HEK293 tox 22µM, NPR1 antag inconclusive, NIH3T3 tox inconclusive
CCN1CCN(CC(O)COc2cccc(CNCCc3cccc(C)n3)c2)CC1 (centres undefined)	HEK293 tox inconclusive
CCOc1ccccc1CN1CCC2(CCN(C(=O)C3CC3)CC2)Oc2ccccc21	HEK293 tox 45µM, NIH3T3 tox 25µM
COc1cccc(CC(=O)N2CCCn3nc(C)c(-c4ccccc4C(C)C)c32)c1	HEK293 tox inconclusive, NPR1 antag inconclusive, NIH3T3 tox inconclusive
O=C(NC1CCCCC1)c1ccc2nc(-c3ccccn3)oc2c1	HEK293 tox inconclusive, NIH3T3 tox inconclusive (no result: Luciferase inh, NPR1 antag)
O=C(NCCc1ccc(Cl)cc1)C1CCN(Cc2ccccc2-c2ccccc2F)CC1	HEK293 tox 32µM, NIH3T3 tox inconclusive (no result: Luciferase inh, NPR1 antag, GPT2 inh)
COCCn1c(=O)c(C(=O)N2CCN([S+](=O)([O-])c3c(C)noc3C)CC2)nc2cccnc21	none (no result: Luciferase inh, NPR1 antag)
CCCCn1c(=O)c(C(=O)N2CCN(C(=O)C3CC3)CC2)nc2cccnc21	GPT2 inh inconclusive (no result: Luciferase inh, NPR1 antag)
COc1ccc(NC(=O)c2ccc3c(c2)N(S(C)(=O)=O)CC3)cc1Cl	HEK293 tox inconclusive, Luciferase inh 1µM, NPR1 antag inconclusive, GPT2 inh inconclusive
O=C(N[C@H]1CCN2C(=O)c3cc(-c4ccccc4)ccc3NC(=O)[C@H]12)c1cccc(F)c1	HEK293 tox 89.1µM, Luciferase inh inconclusive, NIH3T3 tox inconclusive
COC(=O)C1=C(C)N=C2SC=C(CC(=O)NCCc3ccccc3)N2C1c1cccc(OC)c1 (centres undefined)	HEK293 tox 44.7µM, NIH3T3 tox inconclusive
COC(=O)c1cccc(COCC2=CC(C)(C)COc3ccc(OC)cc32)c1	HEK293 tox 28.2µM, NIH3T3 tox inconclusive (no result: Luciferase inh, NPR1 antag, GPT2 inh)
Cn1nc(-c2nncn2Cc2ccccc2)c2c1CCN(C(=O)c1[nH]nc3c1COc1ccccc1-3)C2	HEK293 tox inconclusive
O=C(c1ccccc1)N1Cc2[nH]cnc2C[C@H]1c1nc(-c2ccc(Cl)cc2)no1	HEK293 tox inconclusive, NIH3T3 tox inconclusive
COc1ccc(-c2ccc(C(=O)N3CCN(C(=O)N4CCOCC4)CC3)cc2)nn1	none (no result: Luciferase inh, NPR1 antag, GPT2 inh)
Cc1cnc(-c2ccccc2)n1CC1CCN(C(=O)c2ccsc2)C1 (centres undefined)	none (no result: Luciferase inh, NPR1 antag)
COc1ccc(C(=O)N2CCCN(c3ccc4nnc(C5CC5)n4n3)CC2)cc1	none (no result: Luciferase inh, NPR1 antag, GPT2 inh)
CN(C)C(=O)c1ccc(N2CCC(NCCC3=CC[C@H]4C[C@@H]3C4(C)C)CC2)cc1	HEK293 tox inconclusive, NIH3T3 tox inconclusive
CCCN1C(=O)CCc2cc(NC(=O)c3ccc(OC(F)(F)F)cc3)ccc21	HEK293 tox inconclusive, Luciferase inh inconclusive, NPR1 antag inconclusive, NIH3T3 tox 39.8µM
COc1ccccc1CNC(=O)C[C@@H]1CCNC[C@@H]1Cc1cc(C(C)(C)C)on1	HEK293 tox 100µM, NIH3T3 tox 100µM
Cc1c(F)cccc1NC(=O)N1CCCC(c2noc(COc3ccccc3F)n2)C1 (centres undefined)	HEK293 tox inconclusive, Luciferase inh 14µM, NPR1 antag inconclusive, NIH3T3 tox inconclusive
O=C(c1ccc(Cl)cc1)N1CCC(Cc2nc(-c3cnccn3)no2)CC1	HEK293 tox inconclusive, NPR1 antag inconclusive, NIH3T3 tox 25.1µM, GPT2 inh inconclusive
COc1ccc(Nc2ccnc(N3CCCC(C(=O)NCc4ccccc4)C3)n2)cc1 (centres undefined)	HEK293 tox 40µM, NIH3T3 tox 35µM (no result: Luciferase inh, NPR1 antag)
CCN1c2cc(C(=O)Nc3ccc(F)c(Cl)c3)ccc2C(=O)N2CCCCCC21 (centres undefined)	HEK293 tox 15.8µM, NIH3T3 tox 31.6µM
Cc1ccc(-c2nc(C(=O)NCc3cc(F)cc(F)c3)no2)cc1	HEK293 tox 32µM, NIH3T3 tox inconclusive
O=C(Cn1nc2c(cc1=O)CCCC2)N1CCN(Cc2ccccc2Cl)CC1	HEK293 tox inconclusive, NIH3T3 tox 28.2µM
CC(=O)Nc1ccc(CNC[C@H]2COCc3nc4c(C)cccc4n32)cc1	HEK293 tox inconclusive, NPR1 antag inconclusive
Cc1cc(-c2cc3c(cn2)CN(Cc2ccccc2F)CCN3)ccn1	HEK293 tox 71µM, Luciferase inh 25µM, NIH3T3 tox inconclusive
O=C(NCc1cccc(Cl)c1)c1nc2sccn2c1-c1ccc(F)cc1	none (no result: Luciferase inh, NPR1 antag)
Cc1ccc(-c2noc([C@@H]3Cc4nc[nH]c4CN3Cc3ccccc3)n2)cc1	HEK293 tox 100µM, Luciferase inh inconclusive, NIH3T3 tox 79µM
CCN1c2cc(C(=O)Nc3cccc(C)c3)ccc2C(=O)N2CCCCC21 (centres undefined)	HEK293 tox 32µM, NIH3T3 tox 35µM
COc1cccc(-c2cc(C(=O)NCC34CCC=C3N(C)C(=O)CC4)[nH]n2)c1 (centres undefined)	HEK293 tox inconclusive, NIH3T3 tox inconclusive
O=C(C1CC=CCC1)N1CCc2[nH]nc(-c3ccc(C(F)(F)F)cc3)c2C1 (centres undefined)	HEK293 tox 25µM, NIH3T3 tox inconclusive
Cc1noc2c(NCc3cnccn3)cc(-c3ccccc3)nc12	NIH3T3 tox inconclusive
Cc1noc(-c2nc(-c3cccc(C(F)(F)F)c3)no2)n1	none
O=C(NCC(=O)N1CCC(c2ccccc2)CC1)c1cccc(-c2ccc(C(F)(F)F)cc2)c1	HEK293 tox 10µM, NIH3T3 tox inconclusive (no result: Luciferase inh, NPR1 antag)
O=C(NC1CCCCCC1)c1nc2cccnc2n(C2CC2)c1=O	none (no result: Luciferase inh, NPR1 antag)
c1ccc(-c2noc(CC3CCOC4(CCN(Cc5cccnc5)CC4)C3)n2)cc1 (centres undefined)	HEK293 tox 25.1µM, NPR1 antag inconclusive, NIH3T3 tox inconclusive
